High-throughput results: PubChem BioAssay, National Center for Advancing Translational Sciences (NCATS)
A selection: hits, their analogues and other compounds. The true share with any hit is near 14%.
AID923 – qHTS Assay for Allosteric/Competitive Inhibitors of Caspase-1: Spectroscopic Profiling in AFC Spectral Region | compound fluorescence, AFC spectral region (405/520 nm) | Potency, µM (series often up to 57.5 µM), most hits filed as activators | hit rate 1.1% among 75,000 | AID 923, 2007
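Compound autofluorescence profiled at 405 nm ex/520 nm em during kinetic caspase 1 run (50 nM enzyme, 5 uM Ac-WEHD-AFC, HEPES pH 7.5, 10 mM DTT). Titration up to 57 uM; baseline from regression intercept, normalized to AFC standard curve.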
CRE Fsk mod – CRE-bla signaling modulation under forskolin stimulation; CHO CRE-bla reporter (cAMP response element driving beta-lactamase), forskolin EC10, beta-lactamase ratio; Potency, µM (highest dose often 38.2 µM), actives largely listed as activators; hit rate 2.5% among 71,000; active means well fitted activation curve with a large enough effect in the signal ratio, with a control signal flat, not every such curve was filed as active; inconclusive means small, poorly fitted or top-dose-only effect, or effect the other way, or a change in a side signal; the % refers to the signal ratio
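qHTS titration format; CRE-bla CHO reporter; stimulus EC10 NKH 477, a water-soluble forskolin. Read: CCF4 460/530 nm ratio. Potency expressed as AC50 for activators or inhibitors.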
A350 fluor – compound fluoresces in the Alexa 350 spectral region | Compound autofluorescence, 340/450 nm, Alexa 350 dye-equivalents; active compounds read high | max dye-equivalent concentration, M | hit rate 11% among 59,000 | AID 590; in the data active means max dye-equivalent concentration above about 10 nM; inconclusive means mostly about 1.1 nM to 9.6 nM
HADH2 inh – HADH2 (human) dehydrogenase inhibition | Q99714 | recombinant HADH2, NADH fluorescence, beta-hydroxybutyryl-CoA | Potency, µM (top dose mostly 57.1 µM), most hits filed as inhibitors | hit rate 3.4% among 73,000 | AID 886; further: nearly all actives have a fitted effect of over 60% in size
Target sequence (Q99714 whole entry, looked up, one chain of several): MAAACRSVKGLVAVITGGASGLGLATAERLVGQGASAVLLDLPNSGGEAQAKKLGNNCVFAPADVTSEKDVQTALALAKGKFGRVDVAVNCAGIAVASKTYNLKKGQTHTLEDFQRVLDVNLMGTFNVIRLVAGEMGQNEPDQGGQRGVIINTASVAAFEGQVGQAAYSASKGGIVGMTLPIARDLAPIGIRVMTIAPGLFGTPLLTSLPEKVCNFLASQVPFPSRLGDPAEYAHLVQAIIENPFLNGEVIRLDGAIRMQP
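Buffer 100 mM Tris-HCl pH 9.0/0.01% Tween-20; HADH2 20 nM; NAD+ 1 mM; beta-hydroxybutyryl-CoA 90 uM (all final). 15 min cpd preincubation, RT.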
HSD17B inhib – blocks hydroxysteroid 17-beta dehydrogenase activity; Q99714; recombinant HSD17B10, NADH fluorescence kinetic; Potency, µM (series often up to 57.1 µM), hits mostly inhibitors; hit rate 7.6% among 75,000;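 further: the protocol describes HADH2 (HSD17B10) and not the HSD17B4 of the title; nearly all actives have a fitted effect of over 70% in size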
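20 nM HADH2, pH 9.0 Tris/Tween; cpd preinc 15 min RT; start w/ 1 mM NAD+ + 90 uM b-hydroxybutyryl-CoA; kinetic fluor ex360/em450 q30s x 4 min; delta last-first.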
4MU fluor – compound fluoresces in the 4-MU spectral region; AID 589; compound autofluorescence, 340/450 nm, 4-MU equivalents; active compounds read high; hit rate 11% among 59,000; max dye-equivalent concentration, M; in the data active means max dye-equivalent concentration above about 10 nM; inconclusive means mostly about 1.1 nM to 9.6 nM
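Intrinsic fluorescence at 340/450 nm (ex/em) was read after 15 min at room temperature in pH 8.0, 100 mM Tris. Each compound concentration expressed as 4-MU-equivalent concentration from a six-point 4-MU standard series on each plate.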
Numbers stand for hits; [ ] = another dose, or the depositor's remark. Unless noted, the call rests on the fitted dose curve; in most records, active means well fitted curve in the direction sought with a large enough effect; inconclusive means small, poorly fitted or top-dose-only effect, or another doubt; inactive means no such curve, though single readings can be large; an effect the other way counts as inactive or inconclusive.

Results for C=C(C)CSc1nc(N)cc(=O)[nH]1 ?
AID923: inactive; CRE Fsk mod: inconclusive; A350 fluor: inactive; HADH2 inh: inactive; HSD17B inhib: inactive; 4MU fluor: inactive

Results for O=C(Nc1nccs1)c1nc(-c2ccccc2)n(-c2ccccc2)n1 ?
AID923: inactive; CRE Fsk mod: inactive; A350 fluor: 1.1e-08M; HADH2 inh: inactive; HSD17B inhib: inactive; 4MU fluor: inconclusive

What do the screens show for `Cn1c(=O)[nH]c(=O)c2c1ncn2CCCc1ccccc1`?
AID923: inactive; CRE Fsk mod: inconclusive; A350 fluor: inactive; HADH2 inh: inactive; HSD17B inhib: inactive; 4MU fluor: inactive

How did c1ccc2c(c1)[nH]c1c(N3CCN(C4CCCCC4)CC3)ncnc12 do in these assays?
A350 fluor: 1.2e-08M; 4MU fluor: inconclusive

Results for Cc1cc2c(nc1C)CCCCN2C[C@H](C)O/N=C\[C@@H](C)[C@H](OCc1ccccc1)C(C)C ?
AID923: inactive[11.5 µM]; HADH2 inh: inactive[11.4 µM]; HSD17B inhib: inactive[11.4 µM]

How did COCCN(CCOC)c1nc(C)nc2c1nc(-c1ccccc1)n2CCCN(C)C do in these assays?
AID923: inactive; CRE Fsk mod: inactive; HADH2 inh: inconclusive; HSD17B inhib: 32µM

How did CCc1nc(SCC(N)=O)c2c(=O)n(C)c(=O)n(C)c2n1 do in these assays?
AID923: inactive; CRE Fsk mod: inactive; HADH2 inh: inactive; HSD17B inhib: inactive

How did CCCn1c(-c2ccc(F)cc2)nc2c(NCCN3CCSCC3)nc(C)nc21 do in these assays?
AID923: inactive; CRE Fsk mod: inconclusive; HADH2 inh: inactive; HSD17B inhib: inconclusive

How did COc1cccc(CNC(=O)Nc2cccs2)c1 do in these assays?
AID923: inactive; CRE Fsk mod: inactive; A350 fluor: inactive; HADH2 inh: inconclusive; HSD17B inhib: 25µM; 4MU fluor: inactive

What do the screens show for `CCc1nc(SCc2ccc(C(=O)OC)o2)c2c(=O)n(C)c(=O)n(C)c2n1`?
AID923: inactive; CRE Fsk mod: 2µM; HADH2 inh: inactive; HSD17B inhib: inactive

What do the screens show for `CC(=O)N1[C@H](Cc2ccccc2)C=C[C@]1(C)C(=O)O`?
AID923: inactive; CRE Fsk mod: inactive; HADH2 inh: inactive; HSD17B inhib: inconclusive

Results for O=C(Nc1cccc(F)c1)c1cccc(S(=O)(=O)N2CCOCC2)c1 ?
AID923: inactive; CRE Fsk mod: inactive; A350 fluor: 2.2e-07M; HADH2 inh: inactive; HSD17B inhib: inconclusive; 4MU fluor: 1.8e-07M

What do the screens show for `CC(C)(C)NC(=O)C(c1ccncc1)N(C(=O)c1csnn1)C1CC1` (stereo not drawn)?
AID923: inactive; CRE Fsk mod: inactive; A350 fluor: 1.1e-06M; HADH2 inh: inactive; HSD17B inhib: 16µM; 4MU fluor: 8.5e-07M

What do the screens show for `COC(=O)c1ccc(CSc2nc(C)nc3sc(C)c(C)c23)o1`?
AID923: inactive; CRE Fsk mod: 0.79µM; A350 fluor: inactive; HADH2 inh: inactive; HSD17B inhib: inactive; 4MU fluor: inactive

What do the screens show for `Cc1cc(S(=O)(=O)NC2CCCC2)ccc1F`?
AID923: inactive; CRE Fsk mod: inactive; A350 fluor: inactive; HADH2 inh: inactive; HSD17B inhib: inactive; 4MU fluor: inactive

Results for Cc1nn(-c2ccc(C(=O)O)cc2)c(N)c1-c1ccccc1 ?
AID923: inactive; CRE Fsk mod: inactive; A350 fluor: inactive; HADH2 inh: inactive; HSD17B inhib: inactive; 4MU fluor: inactive

How did CCOC(=O)c1ccc(CSc2n[nH]c(C)n2)o1 do in these assays?
AID923: inactive; CRE Fsk mod: inactive; HADH2 inh: inactive; HSD17B inhib: inactive

Results for CN(C)C(=O)c1ccc(-c2nccc(N(C)Cc3ccco3)n2)cc1 ?
AID923: inactive; CRE Fsk mod: inactive; A350 fluor: inactive; HADH2 inh: inactive; HSD17B inhib: inactive; 4MU fluor: inactive

Results for CC(=O)N=c1sc2nc3ccccc3nc2n1N(C(C)=O)C(C)=O ?
AID923: inactive; CRE Fsk mod: inactive; A350 fluor: 2.9e-07M; HADH2 inh: 32µM; HSD17B inhib: inconclusive; 4MU fluor: 2.5e-07M

How did CC(C)(C)N1C(=O)[C@H]2[C@@H]3[C@H](O)C=CC(=O)[C@H]3CC[C@H]2C1=O do in these assays?
AID923: inactive[11.5 µM]; HADH2 inh: inactive[11.4 µM]; HSD17B inhib: inactive[11.4 µM]
